This note sets out measurements from PubChem BioAssay (Tox21).

Records with an inconclusive call do not appear. Activity calls are given as the source filed them. The call rests on the fitted dose curve; in most records, active means well fitted activation curve with a large enough effect in the signal ratio in the repeat runs (not every such curve was filed as active); inconclusive means weak or mixed curves, or effect the other way; inactive means no such curve, though single readings can be large or run the other way; the % refers to the signal ratio.
On the % scale 0 is the no-effect control and ±100 the full control effect.

Chain of Glucocorticoid receptor (Homo sapiens) (P04150 whole entry, looked up): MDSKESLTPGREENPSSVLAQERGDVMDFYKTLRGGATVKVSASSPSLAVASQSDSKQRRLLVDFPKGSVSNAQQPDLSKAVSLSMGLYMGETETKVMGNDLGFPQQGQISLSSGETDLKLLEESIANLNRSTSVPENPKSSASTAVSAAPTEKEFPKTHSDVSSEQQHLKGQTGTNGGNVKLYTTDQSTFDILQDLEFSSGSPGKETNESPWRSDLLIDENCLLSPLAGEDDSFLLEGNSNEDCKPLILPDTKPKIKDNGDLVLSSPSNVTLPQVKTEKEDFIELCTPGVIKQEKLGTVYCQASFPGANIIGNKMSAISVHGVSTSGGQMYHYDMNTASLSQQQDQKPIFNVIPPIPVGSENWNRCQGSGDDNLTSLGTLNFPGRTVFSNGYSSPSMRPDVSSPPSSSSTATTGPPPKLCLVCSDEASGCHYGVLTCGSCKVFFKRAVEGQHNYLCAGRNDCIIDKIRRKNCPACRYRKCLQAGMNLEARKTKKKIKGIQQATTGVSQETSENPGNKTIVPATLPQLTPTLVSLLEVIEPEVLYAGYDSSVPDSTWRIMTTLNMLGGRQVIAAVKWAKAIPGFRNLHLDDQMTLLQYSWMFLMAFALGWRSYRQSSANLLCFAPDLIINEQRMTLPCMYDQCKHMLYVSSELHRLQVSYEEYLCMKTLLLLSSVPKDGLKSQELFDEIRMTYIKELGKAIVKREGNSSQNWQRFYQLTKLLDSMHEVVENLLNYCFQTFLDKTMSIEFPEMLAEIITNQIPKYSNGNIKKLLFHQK

The assay addresses Glucocorticoid receptor (Homo sapiens) (UniProt P04150). Kind of assay: qHTS assay to identify small molecule agonists of the glucocorticoid receptor (GR) signaling pathway (AID 720691). The conditions noted are these: GR-bla HeLa, beta-lactamase reporter ratio, 18 h; series mostly up to 62.4 µM; activation: at the top concentration. The text has this:
U.S. Tox21 Program National Center for Advancing Translational Sciences [NCATS] NIH Chemical Genomics Center [NCGC] U.S. Environmental Protection Agency [EPA] National Institutes of Environmental Health Sciences [NIEHS] National Toxicology Program [NTP] U.S. Food and Drug Administration [FDA] Tox21 Assay Overview: The Glucocorticoid receptor (GR) is one of the members of the nuclear receptor family of ligand-dependent transcription factors. GR plays a critical role in carbohydrate, protein and lipid metabolisms and programmed cell death. CellSensor GR-bla HeLa cell line (Invitrogen) contains a beta-lactamase reporter gene under the control of the glucocorticoid response element stably integrated into HeLa cells, a cervical cancer cell line that expresses glucocorticoid receptor. The activation of the reporter gene under culture conditions can be detected by fluorescence intensity. This cell line has been used to screen the Tox21 10K compound library and to identify the compounds that activate the GR signaling.
Tox21 Assay Protocol Summary: The GR-bla HeLa cells were dispensed at 1500 cells/6 ul/well in 1536-well black wall/clear bottom plates using a Multidrop Combi (ThermoFisher Scientific, Waltham, MA) dispenser. After the assay plates were incubated at a 37 C/5% CO2 incubator for 4 hours, 23 nL of compounds dissolved in DMSO, positive controls or DMSO only was transferred to the assay plate by a pintool station (Kalypsys, San Diego, CA). The plates were incubated at 37 C for 18 hours. After 1 uL of LiveBLAzerTM B/G FRET substrate was added using a Flying Reagent Dispenser (Aurora Discovery, San Diego, CA), the plates were incubated at room temperature for 2 hours, and fluorescence intensity was measured by an Envision plate reader (PerkinElmer, Shelton, CT).
For orientation: In qHTS, concentration-response curves come from the screen itself.
For the molecule `ClC1=C(Cl)[C@]2(Cl)[C@@H]3[C@@H]4C[C@@H]([C@H]5O[C@@H]45)[C@@H]3[C@@]1(Cl)C2(Cl)Cl`, the “activation” value was 10.4% (inactive).

For `O=C1c2ccccc2C(=O)C1C(=O)C(c1ccccc1)c1ccc(Cl)cc1` (stereo not given), the “activation” value is 0.205% (inactive).

In the case of `COc1ccc(N)cc1N`, the “activation” value is -11.5% (inactive).

For the molecule `Nc1ccc(Cc2ccc(N)c(Cl)c2)cc1Cl`, the “activation” value is -11.6% (inactive).

Take `CC(=O)C(Cl)(Cl)Cl`: the “activation” value was -0.856% (inactive).

On to `CN(C)C1CSSSC1`, for which the “activation” value is 3.7% (inactive).

As to `CC(=O)c1cc(C(C)(C)C)cc2c1CCC2(C)C`, the “activation” value is 5.79% (inactive).

On to `CCC(C)c1cc([N+](=O)[O-])cc([N+](=O)[O-])c1OC(=O)C=C(C)C` (stereo not given), for which the “activation” value is 2.87% (inactive).

For the molecule `O=C(O)COc1nc(Cl)c(Cl)cc1Cl`, the “activation” value was -7.4% [at 79.2 µM] (inactive).

For the molecule `CC(C)(C)c1ccc(CSc2cnn(C(C)(C)C)c(=O)c2Cl)cc1`, the “activation” value is 1.18% (inactive).

On to `N#CNC#N`, for which the “activation” value is -5.2% [at 79.2 µM] (inactive).

As for `C[C@@H]1O[C@@H](O[C@@H]2C=C3CC[C@@H]4[C@H](CC[C@]5(C)[C@@H](c6ccc(=O)oc6)CC[C@]45O)[C@@]3(C)CC2)[C@H](O)[C@H](O)[C@H]1O`, the “activation” value is -8.8% [at 29.2 µM] (inactive).

As for `CC(C)(C)C(O)/C(=C\c1ccc(Cl)cc1Cl)n1cncn1` (stereo not given), the “activation” value is -0.454% [at 79.2 µM] (inactive).

Take `C[C@]12CC[C@@H]3c4ccc(OC(=O)N(CCCl)CCCl)cc4CC[C@H]3[C@@H]1CC[C@@H]2O`: the “activation” value is -6.58% (inactive).

`CC[C@H](C)[C@H]1O[C@]2(C=C[C@@H]1C)C[C@@H]1C[C@@H](C/C=C(\C)[C@@H](O[C@H]3C[C@H](OC)[C@@H](O[C@H]4C[C@H](OC)[C@@H](O)[C@H](C)O4)[C@H](C)O3)[C@@H](C)/C=C/C=C3\CO[C@@H]4[C@H](O)C(C)=C[C@@H](C(=O)O1)[C@]34O)O2`: the “activation” value was -12% (inactive).

With `Nc1ccccc1C(=O)Oc1ccc2ccccc2c1`, the “activation” value was 1.93% (inactive).

For `CSCCCN=C=S`, the “activation” value is -0.318% (inactive).

Regarding `C[C@H]1CC[C@@H]2[C@@H](C)[C@H]3[C@H](C[C@H]4[C@@H]5CC=C6CC(O[C@@H]7O[C@H](CO)[C@H](O)[C@H](O[C@@H]8O[C@H](CO)[C@@H](O)[C@H](O)[C@H]8O)[C@H]7O[C@H]7O[C@@H](C)[C@H](O)[C@@H](O)[C@H]7O)CC[C@]6(C)[C@H]5CC[C@]34C)N2C1` (stereo not given in full), the “activation” value is -2.12% [at 79.2 µM] (inactive).

As to `ClC(Cl)=C(c1ccc(Cl)cc1)c1ccc(Cl)cc1`, the Potency result was “inactive”.

For the molecule `N#C/C=C/C#N`, the “activation” value was -0.554% [at 79.2 µM] (inactive).

As for `CC(C)CCCCCCCOP(=O)(Oc1ccccc1)Oc1ccccc1`, the “activation” value is -3.15% [at 79.2 µM] (inactive).

With `CCOC(=O)OC1=C(c2cc(C)ccc2C)C(=O)NC12CCC(OC)CC2` (stereo not given), the “activation” value is -8.76% (inactive).

Turning to `CCN`, the “activation” value was 2.1% [at 79.2 µM] (inactive).

With `CC1(C)CC/C(=C/c2ccc(Cl)cc2)C1(O)Cn1cncn1` (stereo not given), the “activation” value was -13.6% (inactive).

As to `c1ccc(OCC2CO2)cc1` (stereo not given), the “activation” value is 2.87% [at 79.2 µM] (inactive).

With `CCOCCOC(C)=O`, the “activation” value was -4.85% (inactive).

Consider `CC(C)Oc1cccc(NC(=O)c2ccccc2C(F)(F)F)c1`, for which the “activation” value is -10.5% (inactive).

As to `CCOP(=O)(NC(C)C)Oc1ccc(SC)c(C)c1` (stereo not given), the “activation” value is 17.6% (inactive).

Regarding `CC(C)N1C(=O)N(c2ccccc2)CSC1=NC(C)(C)C`, the “activation” value is -0.494% (inactive).

For the molecule `FC(F)(F)c1cccc(C2=CCN(CCc3ccc4ccccc4c3)CC2)c1`, the “activation” value was -1.34% (inactive).

Take `CN(C)c1ccc(N=Nc2ccccc2)cc1`: the “activation” value is -2.77% (inactive).

As to `COc1cccc(C(=O)CCN[C@@H](C)[C@H](O)c2ccccc2)c1`, the “activation” value is -10.8% (inactive).

Turning to `CCCN(CCC)CCc1c[nH]c2ccccc12`, the “activation” value is -2.15% (inactive).

In the case of `O=[N+]([O-])c1c2ccccc2cc2ccccc12`, the “activation” value is -10.6% (inactive).

For `C[C@]12CC[C@H]3[C@@H](CCC4=CC(=O)CC[C@@]43C)[C@@H]1CC[C@@H]2O`, the “activation” value was -14% (inactive).

For the molecule `CCC(C)(C)C(=O)OC1=C(c2ccc(Cl)cc2Cl)C(=O)OC12CCCCC2`, the “activation” value is -10.6% (inactive).

As to `C[C@H]1O[C@@H](O[C@H]2[C@@H](O)C[C@H](O[C@H]3[C@@H](O)C[C@H](O[C@H]4CC[C@@]5(C)[C@H](CC[C@@H]6[C@@H]5CC[C@]5(C)[C@@H](C7=CC(=O)OC7)CC[C@]65O)C4)O[C@@H]3C)O[C@@H]2C)C[C@H](O)[C@@H]1O`, the “activation” value is -9.82% (inactive).

For the molecule `CC(=O)/C=C/c1ccc2c(c1)OCO2`, the “activation” value was -6.31% [at 79.2 µM] (inactive).

For the molecule `CC(=O)O[C@H]1CC[C@@]2(C)C(=CC[C@@H]3[C@@H]2CC[C@]2(C)C(=O)CC[C@@H]32)C1`, the Potency entry is “inactive”.

With `CCCCCCCCCBr`, the “activation” value is 3.02% [at 79.2 µM] (inactive).
